Measured values reported in article PMC4336329 (PLoS ONE, 2015).
The whole screen tested about 310,000 compounds, of which about 14,000 (4.5%) showed an effect of 50% or more. The effect is printed as a negative number. The entries come from a sample that favours strong results as a whole.

The compounds below were run against human ether-à-go-go-related gene (hERG) potassium channel (human, UniProt Q12809) (assay: primary screen, population patch clamp on CHO cells stably expressing hERG; higher = less effect of the substance).
human ether-à-go-go-related gene (hERG) potassium channel, sequence (Q12809 whole entry, looked up): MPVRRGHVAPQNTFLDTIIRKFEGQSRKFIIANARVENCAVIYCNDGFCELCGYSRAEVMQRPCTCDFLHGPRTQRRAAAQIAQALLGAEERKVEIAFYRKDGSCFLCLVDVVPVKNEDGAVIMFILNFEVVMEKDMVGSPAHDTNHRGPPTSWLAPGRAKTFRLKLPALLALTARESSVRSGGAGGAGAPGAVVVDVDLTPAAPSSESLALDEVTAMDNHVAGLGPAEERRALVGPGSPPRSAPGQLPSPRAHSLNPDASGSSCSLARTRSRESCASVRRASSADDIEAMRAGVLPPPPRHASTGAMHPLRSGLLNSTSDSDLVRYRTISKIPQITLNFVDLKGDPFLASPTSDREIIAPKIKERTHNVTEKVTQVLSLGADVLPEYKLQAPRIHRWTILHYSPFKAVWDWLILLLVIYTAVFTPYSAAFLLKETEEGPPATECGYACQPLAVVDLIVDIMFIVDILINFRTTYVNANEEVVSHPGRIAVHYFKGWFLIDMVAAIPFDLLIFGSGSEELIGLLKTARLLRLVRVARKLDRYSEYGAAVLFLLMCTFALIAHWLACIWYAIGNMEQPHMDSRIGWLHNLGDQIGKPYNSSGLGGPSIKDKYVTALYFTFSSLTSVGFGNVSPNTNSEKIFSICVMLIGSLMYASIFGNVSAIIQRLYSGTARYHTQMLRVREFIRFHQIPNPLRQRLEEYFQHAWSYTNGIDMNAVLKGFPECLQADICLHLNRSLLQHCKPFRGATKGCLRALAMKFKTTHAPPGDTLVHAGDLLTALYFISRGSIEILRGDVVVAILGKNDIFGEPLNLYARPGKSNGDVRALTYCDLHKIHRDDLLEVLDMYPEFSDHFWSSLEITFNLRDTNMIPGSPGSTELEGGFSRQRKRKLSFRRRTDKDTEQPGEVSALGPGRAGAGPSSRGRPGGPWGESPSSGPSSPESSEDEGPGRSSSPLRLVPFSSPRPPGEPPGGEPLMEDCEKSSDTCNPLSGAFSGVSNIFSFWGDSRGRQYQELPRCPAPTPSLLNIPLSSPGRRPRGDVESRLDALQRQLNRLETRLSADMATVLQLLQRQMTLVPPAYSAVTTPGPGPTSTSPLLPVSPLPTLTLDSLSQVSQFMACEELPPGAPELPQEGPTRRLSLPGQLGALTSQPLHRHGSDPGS
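Also: peak tail current of the secondary pulse compared with the same well before compound.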

Row | Structure (SMILES) | hERG current change (%, negative = inhibition) at 10uM
1 | Cc1sc2nc(SCC(=O)NCc3ccco3)n(Cc3ccccc3)c(=O)c2c1C | -3.84%
2 | Cc1ccc(OCC(O)CNC2CCCC2)c(C)c1.Cl (centres unmarked) | 7.48%
3 | Cn1c(CN2CCCCC2)nc2cc(NC(=O)c3cccc(Br)c3)ccc21 | -63.3%
4 | COc1ccc(CNC(=O)CN(Cc2ccc(OC)cc2)C(=O)c2csnn2)cc1 | -57.5%
5 | Cc1ccccc1-n1nnnc1SCC(=O)Nc1ccc(N2CCN(C)CC2)cc1 | -35.8%
6 | O=[N+]([O-])c1ccc2c(c1)[nH]c(=S)n2-c1ccccc1 | 36.4%
7 | O=C(Nc1cccc([N+](=O)[O-])c1)C1CC(=O)N(Cc2ccccc2)C1 (centres unmarked) | -53.2%
8 | CCO.N#Cc1c(SC(C(=O)O)c2ccccc2)nc2c(c1-c1cccs1)CCCC2 (centres unmarked) | 25.2%
9 | CC(C)(C)NCc1cccn1-c1sc2c(c1C#N)CCCC2 | -13.4%
10 | Cc1ccccc1NC(=O)Cn1c(C)nc2ccc(N)cc2c1=O | 7.11%
11 | CC(C)(C)NC(=O)C(=O)NNC(=O)c1cccc(F)c1 | 18.1%
12 | CC1CCC(C(C)C)C(OC(=O)COC(=O)c2ccccc2N)C1 (centres unmarked) | 9.64%
13 | O=C(CSc1nnc(NC(=O)Cc2ccc(F)cc2)s1)NCc1ccco1 | 14.3%
14 | ONC(=Nc1ccccc1)c1ccccc1Cl | 2.37%
15 | O=C(CCNS(=O)(=O)c1ccc(Br)cc1)NCc1ccc2c(c1)OCO2 | -3.3%
16 | CC1CCN(C(=O)c2nc[nH]c2C(=O)OCCNC(=O)OC(C)(C)C)CC1 | 4.23%
17 | CNC(=S)NNC(=O)c1ccc(N(C)C)cc1 | 0.516%
18 | O=C(CN1C(=O)NC(Cc2ccccc2)C1=O)Nc1ccc(OC(F)F)cc1 (centres unmarked) | -66.9%
19 | CC1Cc2ccccc2N1C(=S)NC(=O)c1ccc(Cl)cc1Cl (centres unmarked) | 4.89%
20 | Cc1ccc(NC(=O)Cn2c(=O)n(CCC(=O)NC3CCN(Cc4ccccc4)CC3)c(=O)c3ccccc32)cc1 | -1.53%
21 | Cc1cccc2cc3c(N)c(C#N)sc3nc12 | 21.5%
22 | Cc1cc(C(F)F)n2nc(C(=O)Nc3ccc(F)cc3F)nc2n1 | -2.95%
23 | Cc1cc(C)n2nnnc2n1 | 18.5%
